# Compound activity as filed in PubChem.
# Compounds with a hit are over-represented: about 11% of the library has one in this group of screens.
# NS1 function inh: influenza NS1 inhibition; Potency, µM (titrated, usually from 46.1 µM), for inactives: at the highest dose activity, positive = more growth; hit rate 0.4% among 270,000; calls by dose curve; note: actives are rising curves; nearly all actives have a fitted effect of over 50% in size
#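 S. cerevisiae expressing influenza A NS1, grown in glucose, washed, then diluted 1:100 into pH 6.0 -URA galactose medium with 23 nl compound. Growth recovery read as OD600; NS1-free strain serves as control.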
# Sm TGR inh: inhibitors of Schistosoma mansoni thioredoxin glutathione reductase | hit rate 3% among 360,000 | Potency, µM (series often up to 114 µM), for inactives: top-dose activity change, negative = inhibition, hits mostly inhibitors | purified TGR, DTNB reduction, TNB absorbance 405 nm; note: % is set by controls: 0 for no effect and ±100 for the full control effect; nearly all actives have a fitted effect of over 60% in size
#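 Kinetic colorimetric format: TGR-catalysed, NADPH-driven DTNB reduction monitored via TNB absorbance. Enzyme dispensed at 20 nM; compound exposure 15 min at room temperature before reaction start.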
# Pf growth 96h: inhibits malaria parasite growth, 96 h. P. falciparum luciferase reporter growth, 96 h. hit rate 6.9% among 320,000. Potency, µM (top dose mostly 28.7 µM), for inactives: at the highest dose activity change, negative = inhibition, most hits filed as inhibitors; note: % is set by controls: 0 for no effect and ±100 for the full control effect
#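 Two-generation exposure (96 h) targets delayed-death phenotype. Reporter parasites carrying integrated firefly luciferase, in red cells at 2% hematocrit and 0.05% parasitemia final, kept at 37 C, 5% CO2; luminescence loss indicates inhibition.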
# AMA1-RON2 inh: disrupts binding of P. falciparum AMA1 to RON2; AlphaScreen AMA1-biotinylated RON2 peptide binding; Potency, µM (highest dose often 58.2 µM), for inactives: top-dose activity change, negative = inhibition, usual class: inhibitors; hit rate 0.2% among 360,000; AID 720542;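 note: 0% = vehicle wells and -100% = peptide control; nearly all actives have a fitted effect of over 45% in size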
#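 AMA1 (3D7) with his tag at 25 nM final met compounds first, then biotinylated RON2 peptide at 25 nM; detection used donor plus acceptor beads, 10 µg/mL apiece, read by AlphaScreen after 30 min at room temperature.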
# Pf growth 48h: inhibits P. falciparum growth in the first generation, 48 h. P. falciparum luciferase growth in erythrocytes, 48 h. Potency, µM (series often up to 28.7 µM), inactives show top-dose activity change, negative = inhibition, actives largely listed as inhibitors. hit rate 5.9% among 310,000. AID 504832; note: % is set by controls: 0 for no effect and ±100 for the full control effect
#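 Compounds are pin-transferred into medium, infected erythrocytes (2% hematocrit, 0.1% parasitemia final) are added, and plates sit one parasite generation at 37 C in 5% CO2. Detection reagent is then added and luminescence measured.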
# * marks the source's active call; other numbers are inactive results; ? = inconclusive; / = not tested or not shown. Unless noted, calls come from the whole dose curve; as a rule, active = well fitted curve in the direction sought with a large enough effect; inconclusive = small, poorly fitted or top-dose-only effect, or another doubt; inactive = no such curve, though single readings can be large; an effect the other way counts as inactive or inconclusive. Potency is the fitted concentration of half-maximal effect.
SMILES,NS1 function inh,Sm TGR inh,Pf growth 96h,AMA1-RON2 inh,Pf growth 48h
CCOc1ccc(NC(=O)CN(C)C(=O)c2cccnc2SC)cc1OCC,-4%,0%,32%,0%,24%
COc1ccc(N2CCN(C(=O)C3CCCN(c4ncnc5c4nc4n5CCCCC4)C3)CC2)cc1 (centres undefined),-28%,2%,4%,-7%,12µM*
COc1cccc(C(=O)Nc2cc(-c3cn4cccnc4n3)ccc2C)c1OC,/,-4%,/,/,/
COc1ccccc1NC(=O)N1CCN(c2ccnc3cc(Cl)ccc23)CC1,-9%,5%,2.6µM*,-14%,2.1µM*
Cc1ccc(SCc2c(C(=O)N/N=C/c3ccco3)nnn2-c2nonc2N)cc1,/,/,/,12%,/
CC(=O)NCc1ccc(C(=O)CCl)cc1,/,11µM*,-20%,-9%,-5%
CCn1cc(C(=O)NCCc2ccc(OC)cc2)c(=O)c2ccc(C)nc21,12%,-15%,6%,-3%,-1%
COc1cc2c(cc1OC)n(CC(=O)Nc1ccccc1)c(=O)n1nc(-c3ccccc3)nc21,/,-5%,/,/,/
COc1ccc(NC(=S)NC(NC(=O)c2cccc(Cl)c2)C(Cl)(Cl)Cl)c([N+](=O)[O-])c1 (centres undefined),7%,-1%,?,16%,3.3µM*
Cc1cc(C)n(C(=O)c2cc(F)c(F)cc2C)n1,3%,7%,8%,0%,11%
COC(=O)c1sccc1NC(=O)CSCCc1ccccn1,/,-3%,5%,-1%,8%
CC1(OC(=O)C2CCCC2)C(=O)C=C2C=C(c3ccsc3)N(Cc3ccco3)C=C2C1=O (centres undefined),3%,25µM*,13µM*,-19%,12µM*
Oc1ccc(Cl)cc1Nc1nc2ccccc2n2cnnc12,/,4%,/,/,/
CCCNC(=O)CN(C)S(=O)(=O)c1ccc(F)cc1,?,-6%,12%,-1%,-8%
CCOc1ccccc1-c1nc(-c2ccc(NC(=O)Cc3ccccc3OC)cc2)no1,-15%,-3%,3.7µM*,-4%,13µM*
CCOC(=O)c1c(Nc2cccc(O)c2)nnc(-c2ccccc2)c1-c1ccccc1,/,13%,/,/,/
N#Cc1ccc(-c2csc(NNC(=O)c3ccccc3)n2)cc1,12%,-7%,3.7µM*,82%,12µM*
CN(C)c1cccc2c1C(=O)c1ccccc1C2=O,-11%,-9%,-2%,11µM*,39%
CC1Sc2n(c3ccccc3[n+]2C)N=C1c1ccccc1 (centres undefined),0%,-1%,-102%,4%,0.93µM*
C=CCCC(=O)Nc1nc(C)c(-c2csc(Nc3ccccc3OC)n2)s1,1%,-1%,17µM*,7%,9.3µM*
C[N+](C)(C)c1ccc(/C=N/Nc2nc(Cl)c(C#N)c(Cl)c2Cl)cc1,-37%,45µM*,?,24%,2.1µM*
Cc1ccc(CN(Cc2cc3cc4c(cc3[nH]c2=O)OCCO4)Cc2nnnn2Cc2ccco2)cc1,17%,11µM*,?,-8%,/
Cc1ccc(S(=O)(=O)N2CCCN(C(=O)c3cc4ccccc4[nH]3)CC2)cc1,-11%,0%,12µM*,-13%,?
Cc1ccc2c(c1)c1nc3ccccc3nc1n2C,-29%,-4%,2%,18%,0%
CN(C(=O)COC(=O)CCC(=O)c1ccc(Cl)cc1)c1c(N)n(Cc2ccccc2)c(=O)[nH]c1=O,/,?,2.1µM*,?,20%
SMILES,NS1 function inh,Sm TGR inh,Pf growth 96h,AMA1-RON2 inh,Pf growth 48h
O=C1N=C(N2CCOCC2)S/C1=C1\C(=O)N(Cc2ccccc2)c2ccccc21,4%,0%,?,-1%,15%
CC(C)CCn1c(N)c(S(=O)(=O)c2cccs2)c2nc3ccccc3nc21,-45%,5%,?,9%,?
CCOc1cnn(-c2cc(Oc3ccc(C)cc3)ncn2)c(=O)c1Cl,-2%,1%,?,9%,/
O=C(NNC(=O)c1csc(-c2cccnc2)n1)c1ccccc1,-4%,2%,10µM*,113%,?
CCOC(=O)N/N=C/c1cc(C)n(-c2cccc3ccccc23)c1C,1%,-2%,9.3µM*,-4%,12µM*
N#Cc1nn(-c2c(Cl)cc(C(F)(F)F)cc2Cl)c(N)c1S(=O)C(F)(F)F (centres undefined),/,/,-23%,/,1.9µM*
